The source of these data is PubChem BioAssay (NCATS).

Structures are written as SMILES. Where “and” joins values, the source holds several entries; their conditions need not be identical. Equal values may be shown once. Records with an inconclusive call do not appear. Where a structure was tested more than once in an assay, its records may differ in their call. A number with no mark means an inactive call. Calls of active or inactive are those of the source. Calls come from the whole dose curve; as a rule, active = well fitted inhibition curve with a large enough effect; inconclusive = small, poorly fitted or top-dose-only effect; inactive = flat fitted curve, though single readings scatter.

The test system of one test is CRL-7250. Description: Cytotoxic Profiling of Annotated Libraries Using Quantitative High-Throughput Screening (AID 1296008). For max response: % is set by controls: 0 for no effect and ±100 for the full control effect. Note: potency is the fitted concentration of half-maximal effect. To be noted: Five cell lines viability, CellTiter-Glo ATP luminescence, 48-72 h; max response: stronger effect = lower value. The essentials:
(§1)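 Cells exposed to compounds for 48 or 72 hr at 37 degrees Celsius. Viability read as ATP-coupled luminescence with CellTiter-Glo after 10 min at room temperature.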
A general note: In ATP-based viability assays light output follows the ATP content of the culture.

Another test deals with HEK293. The test is described as above. The note with it: Five cell lines viability, CellTiter-Glo ATP luminescence, 48-72 h; max response: stronger effect = lower value. The essentials:
as §1

Test [1] concerns HaCat. The test is described as above. The note with it: Five cell lines viability, CellTiter-Glo ATP luminescence, 48-72 h; max response: stronger effect = lower value. The essentials:
as §1

The next test concerns KB-3-1. The description is as above. To be noted: Five cell lines viability, CellTiter-Glo ATP luminescence, 48-72 h; max response: stronger effect = lower value. In outline: as §1
The test system of test [2] is HACAT. Description: qHTS assay to identify novel small-molecules to repurpose for Merkel cell carcinoma treatment (AID 1296009). The note with it: MCC and control cell lines, CellTiter-Glo viability, 72 h; at 44.8 µM (top of the series) unless noted. The essentials:
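CellTiter-Glo luminescence after 72 hr compound exposure at 37 degree celsius gave cell viability. Libraries NPC and MIPE were run as 8- and 11-point dose responses; RLUs normalized to DMSO (negative) and no-cell (cytotoxicity) controls.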

The test system of a further test is NIH3T3. Description: Cytotoxic Profiling of Annotated Libraries Using Quantitative High-Throughput Screening (AID 1296008). For max response: % is set by controls: 0 for no effect and ±100 for the full control effect. Note: potency is the fitted concentration of half-maximal effect. The note with it: Five cell lines viability, CellTiter-Glo ATP luminescence, 48-72 h; max response: stronger effect = lower value. In outline: as §1
The next test concerns TAB109. Description: qHTS profiling for inhibitors of Plasmodium falciparum proliferation (AID 504749).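 Note: 0% = DMSO vehicle and full inhibition = artemisinin control.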 The note with it: P. falciparum in erythrocytes, SYBR Green DNA, 72 h; series mostly up to 28.7 µM. In outline: (§2)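 SYBR Green fluorescence (ex 485 nm, em 535 nm) reports parasite DNA after 72 h compound exposure of infected red cells at 0.3% parasitemia, 2.5% hematocrit; signal normalized to 0.29 uM artemisinin and vehicle wells.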
A general note: In qHTS, concentration-response curves come from the screen itself.

A further test deals with TAB113. The description is as above. To be noted: P. falciparum in erythrocytes, SYBR Green DNA, 72 h; series mostly up to 28.7 µM. In outline: as §2
In a further test the test system is TAB165. The test is described as above. To be noted: P. falciparum in erythrocytes, SYBR Green DNA, 72 h; series mostly up to 28.7 µM. In outline:
as §2

In the next test the test system is W2. The description is as above. The note with it: P. falciparum in erythrocytes, SYBR Green DNA, 72 h; series mostly up to 28.7 µM. In outline:
as §2
Note: nearly all actives have a fitted effect of over 60% in size.

As for `Clc1ccc(C2(c3ccc(-c4cn[nH]c4)cc3)CCNCC2)cc1`, the Potency was 3.72 µM (active) and 7.31 µM (active) in the test on CRL-7250; 5.26 µM (active) and 10.3 µM (active) with HEK293; 13 µM (active) in the test with HaCat [1]; 16.6 µM (active) and 16.4 µM (active) in the test with KB-3-1. Besides, the compound was called inactive in the test on HaCat [1] and with HACAT [2].

In the case of `COc1cc2nccc(Oc3ccc(NC(=O)Nc4ccc(F)cc4F)c(F)c3)c2cc1OC`, the max response in the test with CRL-7250 is -18.7%.

Regarding `COc1nccc(-c2c(-c3ccc(F)cc3)ncn2C2CCC(O)CC2)n1` (centres undefined), the max response with CRL-7250 is 2.19% and -0.385%; in the test on HEK293, -17.3%; in the test on HaCat [1], -10.4%; with NIH3T3, -1.87%. For the same compound, the compound was classed as inactive in the test with HEK293, in the test with HaCat [1], with KB-3-1 and in the test with HACAT [2].

`Cc1ccccc1-n1c(Cn2nc(-c3cccc(O)c3)c3c(N)ncnc32)nc2cccc(C)c2c1=O`: the Potency with CRL-7250 was 2.64 µM (active). The outcome in the test with CRL-7250, in the test with HaCat [1], with NIH3T3 and with HACAT [2] was inactive. The max response with KB-3-1 was 4.26% and -1.18%; in the test with NIH3T3, -4.97%.

Consider `c1ccc(CNc2nc(N3CCOc4ccccc43)nc3c2CCCC3)cc1`, for which the max response was 3.99% in the test with CRL-7250; -18.6% and -15.3% in the test on HaCat [1]; 8.67% and -13.6% with KB-3-1; 3.56% with NIH3T3. Further, the compound was classed as inactive with CRL-7250 and with NIH3T3.

As to `Cc1ccc(NC(=O)c2ccc(CN3CCN(C)CC3)cc2)cc1Nc1nc(-c2cccnc2)cs1`, the results for the max response with CRL-7250, in the test with HaCat [1] and in the test with KB-3-1 were -52.7%, -8.86% and -13.9%, respectively. Besides, the Potency with HEK293 was 8.33 µM (active).

Consider `Cc1ccccc1C(C(=O)NC1CCCCC1)N(C(=O)CNc1ccc(C#N)cc1)c1cccc(F)c1` (centres undefined), for which the max response was 4.34% with CRL-7250; -1.85% with HEK293; -5.11% in the test on HaCat [1]; 5.31% in the test with KB-3-1; -3.8% and -0.279% in the test on NIH3T3. The call in the test with CRL-7250, in the test with HEK293, with HaCat [1], in the test on KB-3-1 and in the test with HACAT [2] was inactive.

As for `CCn1c(-c2nonc2N)nc2cncc(CNC3CCNCC3)c21`, the Potency in the test with CRL-7250 was 7.31 µM (active); with HEK293, 10.5 µM (active) and 2.31 µM (active). Besides, the max response is -17.9% in the test with HaCat [1]; 3.41% and -9.32% in the test with KB-3-1. Moreover, the compound was classed as inactive in the test on HaCat [1] and in the test on HACAT [2].

As to `c1cc(OCCN2CCCCC2)cc(-c2n[nH]c3ccc(-c4ncn[nH]4)cc23)c1`, the max response is -3.49% in the test on CRL-7250; -21.9% with KB-3-1; -3.48% and 4.45% in the test on NIH3T3. Moreover, the compound was classed as inactive in the test on CRL-7250, in the test with HaCat [1] and with HACAT [2].

On to `COc1nc(C)cnc1NS(=O)(=O)c1cccnc1-c1ccc(-c2nnco2)cc1`, for which the max response in the test with CRL-7250 was 1.92% and 1.59%; in the test with HaCat [1] it was 3.49%; with KB-3-1 it was -0.147%; in the test on NIH3T3 it was -2.15%. Moreover, the compound was called inactive with HEK293, with HaCat [1], with KB-3-1, in the test with NIH3T3 and in the test with HACAT [2].

On to `Cn1cc(-c2ccc3nnc(Sc4ccc5ncccc5c4)n3n2)cn1`, for which the results for the max response with CRL-7250, in the test with HaCat [1] and in the test with KB-3-1 were -0.0054%, 1.95% and 3.63%, respectively. Besides, in the test with HEK293, the outcome was inactive.

Consider `Nc1ccc(-c2ccc3ncc4ccc(=O)n(-c5cccc(C(F)(F)F)c5)c4c3c2)cn1`, for which the Potency is 0.0461 µM (active) in the test with CRL-7250; 0.0132 µM (active) in the test on HEK293; 2.64 µM (active) and 2.91 µM (active) with HaCat [1]; 4.2 nM (active) and 65.1 nM (active) in the test with KB-3-1; 20.9 nM (active) and 103 nM (active) in the test with NIH3T3. Also, the max response in the test on CRL-7250 was -76.7%.

On to `COC(=O)N1CCN(Cc2cccc(NC(=O)Nc3ccc(C)nc3)c2F)CC1`, for which the max response is -17.2% in the test with CRL-7250; 3.64% and 2.27% with HaCat [1]; -23.5% in the test on KB-3-1; -1.49% in the test with NIH3T3. The compound was called inactive with CRL-7250 and in the test on NIH3T3.

Turning to `Cc1cnc(Nc2cccc(CN3CCOCC3)c2)nc1Nc1cccc(S(=O)(=O)NC(C)(C)C)c1`, the compound was classed as inactive with CRL-7250, with HEK293, with HaCat [1] and in the test with HACAT [2]. Also, the values for the max response in the test on HaCat [1], in the test with KB-3-1 and in the test on NIH3T3 were -19.2%, 6.82% and -17.3%, respectively. For the same compound, in the test with KB-3-1, the Potency is 2.31 µM (active).

With `COc1ccnc(CS(=O)c2nc3ccc(OC(F)F)cc3[nH]2)c1OC` (centres undefined), the Potency result with TAB109, in the test with TAB113, with TAB165 and with W2 was “inactive” in each case. Also, the max response in the test on CRL-7250 was 3.58%; with HaCat [1] it was -12.5%; in the test with KB-3-1 it was -0.194% and 5.88%; in the test with NIH3T3 it was -24%. The outcome in the test on HEK293, in the test on HaCat [1], in the test with NIH3T3 and with HACAT [2] was inactive.

As for `CCN1CCN(c2ccc(Nc3cc(N(C)C(=O)Nc4c(Cl)c(OC)cc(OC)c4Cl)ncn3)cc2)CC1`, the Potency in the test with CRL-7250 was 7.31 µM (active); in the test with HEK293 it was 16.4 µM (active); in the test on HaCat [1], 8.2 µM (active); in the test on KB-3-1, 23.1 µM (active). For the same compound, the max response in the test with HaCat [1] is 4.46%; in the test on KB-3-1 it was 8.02%. Besides, the compound was classed as inactive in the test with NIH3T3.

`COc1ccc(CCC(=O)Nc2nc3ccc(Cl)cc3s2)cc1OC`: the max response was 1.51% and -1.65% in the test on CRL-7250; -26% in the test on HEK293; -6.83% with HaCat [1]; -8.12% and -15.4% with KB-3-1; -12.1% in the test with NIH3T3. Also, the outcome in the test on HaCat [1], with NIH3T3 and in the test with HACAT [2] was inactive.
